Screening data: PubChem BioAssay, National Center for Advancing Translational Sciences (NCATS)
KDM5B inh – KDM5B demethylase inhibition | AID 1347165 | Q9UGL1 | Potency, µM (top dose mostly 57.7 µM), hits mostly inhibitors | KDM5B demethylase, FDH-coupled NADH fluorescence (FDH is formaldehyde dehydrogenase) | hit rate 2.6% among 220,000; active = well fitted inhibition curve with a large enough effect; also: nearly all actives have a fitted effect of over 70% in size
Target sequence (Q9UGL1 whole entry, looked up): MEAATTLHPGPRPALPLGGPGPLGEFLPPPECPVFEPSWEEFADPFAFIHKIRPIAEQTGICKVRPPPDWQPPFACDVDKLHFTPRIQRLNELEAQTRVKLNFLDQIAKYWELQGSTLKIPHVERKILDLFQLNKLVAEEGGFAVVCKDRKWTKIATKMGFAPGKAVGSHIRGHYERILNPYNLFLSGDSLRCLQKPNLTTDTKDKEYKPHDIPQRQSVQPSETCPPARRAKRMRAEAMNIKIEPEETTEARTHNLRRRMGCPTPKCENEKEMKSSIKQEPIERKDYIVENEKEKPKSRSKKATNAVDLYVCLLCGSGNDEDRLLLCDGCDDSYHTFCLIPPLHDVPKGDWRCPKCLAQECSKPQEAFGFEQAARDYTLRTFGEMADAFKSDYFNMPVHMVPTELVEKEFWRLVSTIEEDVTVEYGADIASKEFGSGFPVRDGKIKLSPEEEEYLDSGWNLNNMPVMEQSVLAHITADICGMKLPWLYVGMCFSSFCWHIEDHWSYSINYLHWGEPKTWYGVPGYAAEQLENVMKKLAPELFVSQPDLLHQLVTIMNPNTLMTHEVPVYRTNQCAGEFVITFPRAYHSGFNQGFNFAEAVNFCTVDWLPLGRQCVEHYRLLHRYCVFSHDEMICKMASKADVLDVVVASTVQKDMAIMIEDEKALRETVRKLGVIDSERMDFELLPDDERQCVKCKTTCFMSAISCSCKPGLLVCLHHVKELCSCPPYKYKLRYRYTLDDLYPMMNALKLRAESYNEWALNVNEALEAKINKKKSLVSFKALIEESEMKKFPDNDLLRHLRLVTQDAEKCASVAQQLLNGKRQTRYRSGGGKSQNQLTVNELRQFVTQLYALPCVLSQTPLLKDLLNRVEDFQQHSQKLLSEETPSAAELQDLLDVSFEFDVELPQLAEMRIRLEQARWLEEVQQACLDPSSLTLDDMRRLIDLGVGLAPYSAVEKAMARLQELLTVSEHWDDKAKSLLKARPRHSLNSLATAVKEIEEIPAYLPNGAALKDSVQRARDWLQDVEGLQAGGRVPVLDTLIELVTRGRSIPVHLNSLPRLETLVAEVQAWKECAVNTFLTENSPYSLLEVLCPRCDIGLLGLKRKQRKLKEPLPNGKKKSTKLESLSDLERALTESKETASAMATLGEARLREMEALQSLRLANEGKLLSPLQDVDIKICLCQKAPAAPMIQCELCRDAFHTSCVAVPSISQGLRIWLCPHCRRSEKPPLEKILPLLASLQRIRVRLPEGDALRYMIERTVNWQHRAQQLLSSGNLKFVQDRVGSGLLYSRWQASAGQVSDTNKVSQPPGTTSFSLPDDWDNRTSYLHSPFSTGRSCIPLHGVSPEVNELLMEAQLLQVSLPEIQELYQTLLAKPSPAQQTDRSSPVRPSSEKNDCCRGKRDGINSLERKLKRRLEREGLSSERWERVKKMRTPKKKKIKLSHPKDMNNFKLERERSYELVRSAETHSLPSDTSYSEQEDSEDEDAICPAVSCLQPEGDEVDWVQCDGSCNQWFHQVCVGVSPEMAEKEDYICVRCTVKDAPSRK
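Coupled FDH/NAD⁺ fluorescence readout. KDM5BΔAP 200 nM final; compound titration, 10 min RT preincubation; substrate mix 12.5 µM H3K4me3, 25 µM 2-OG, 50 µM Fe(II), 100 µM ascorbate, 0.25 mM NAD⁺, 0.25 U/mL FDH; ΔRFU over 30 min.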
Hits are given with their value; i = inactive. This is one part of a sample in which hits are shown more often than they occur.

SMILES	KDM5B inh
COc1ccc(-c2csc(NC(=O)c3ccccc3OCc3noc(C)n3)n2)cc1	i
Cc1cccc(=O)n1CCC(=O)N1Cc2[nH]cnc2CC1C(=O)O (centres undefined)	i
CCOc1ccc(N/C=C/C(=O)c2cc(C)ccc2C)cc1	i
CSC(C)C(=O)Nc1sccc1C#N (centres undefined)	i
COc1ccc(-c2noc([C@@H]3CCCN3C(=O)Cc3ccc(F)cc3)n2)cc1OC	28µM
COc1cccc(-c2cc(=O)[nH]c(Nc3nc(C)c4ccccc4n3)n2)c1	i
COCCNC(=O)c1ccc(OC2CCN(Cc3cccc4c3OCO4)CC2)c(Cl)c1	i
Cc1ccc(C(=O)NCC(=O)NCC#Cc2cccc(C(F)(F)F)c2)cc1	i
C=CCN(C)C(=O)CC1COc2ccc(C(=O)N(C)C)cc2N1C (centres undefined)	i
Cc1ccc(-c2cc3c(=O)n(CCNC(=O)c4ccoc4)ccn3n2)c(C)c1	i
CN(C)C(=O)c1ccc2c(c1)N(C)C(CC(=O)NC(C)(C)c1ccccc1)CO2 (centres undefined)	i
COCCn1c(Cc2c(Cl)cccc2Cl)n[nH]c1=S	i
O=C(Nc1ccccc1OC(F)F)C1=NN(C2CCS(=O)(=O)C2)C(=O)CC1 (centres undefined)	i
Cc1ccccc1C(=O)NC1CCCN(c2nc3ncccc3o2)C1 (centres undefined)	i
CN(C)C[C@@H]1CN(Cc2cccnc2)C[C@H]1NC(=O)c1ccc(F)c(Cl)c1	i
C=CCn1cc2c3c(cccc31)[C@H](CC(C)C)N[C@H](C(=O)N1CCOCC1)C2	32µM
Cc1cccc(C2(C(=O)C(C#N)C(=O)Nc3ccccc3F)CC2)c1 (centres undefined)	i
COc1ccc(C)nc1-c1cccc(OC)c1C(=O)N(C(C)C)C(C)C	i
O=C(NCCc1ccccc1)Nc1c(NC2CCCC2)c2ccccc2oc1=O	i
COc1cccc(C(=O)Nc2cccc3ccc(C)nc23)c1	i
CC(C)c1noc([C@@H]2C[C@H]3C(=O)NCCCCCCN(C(=O)CCc4ccccc4)[C@H]3C2)n1	i
CCc1ccc(C(=O)NCc2ccco2)cc1	i
C=CCOc1cccc(NC(C)=O)c1	i
CC(C)c1noc(-c2cccn3c(CNC(=O)Cc4ccc(F)cc4)nnc23)n1	14.1µM
CN(CC(=O)NC(C)(C)C)Cc1coc(-c2ccc(Cl)cc2)n1	i
SMILES	KDM5B inh
O=C(Cc1n[nH]c(=O)c2ccccc12)Nc1ccc(F)cc1	i
COc1ccc(NC(=O)C2(C)CCc3cnc(N4CCOCC4)nc32)cn1 (centres undefined)	35µM
Cc1ccc(C(=O)c2ccccc2C(=O)OC/C=C/c2ccccc2)cc1C	i
CC(C)(C)C(=O)Cc1[nH]c2cc(Cl)ccc2c1C(C)(C)C	i
O=C(c1cccc(F)c1)N1CCCC(n2cc(-c3nc(C4CC4)no3)nn2)C1 (centres undefined)	i
CN(C)c1ccc(C(=O)NC2CCCN(c3cc(-c4ccccc4)[nH]n3)C2)cc1 (centres undefined)	i
CC1(C(=O)NCc2cccnc2)CCc2cnc(Nc3ccccc3)nc21 (centres undefined)	i
Cc1ccc2nc(-c3ccccc3)cc(C(=O)NCCCn3ccnc3)c2c1	i
COc1cccc(CN2Cc3nc(-c4cc(Cl)ccc4OC)ccc3OCC2=O)c1	35.5µM
COc1ccccc1C(=O)NCCC(=O)N1CCCC(C(F)(F)F)C1 (centres undefined)	i
C=CCn1c(C)cc(C(=O)COC(=O)c2nn(CCC)c(=O)c3ccccc23)c1C	i
Cc1ccccc1-c1nccn2c(C3CN(C(=O)c4cc5ccccc5[nH]4)C3)ncc12	50.1µM
O=C(NCc1nnc2c(-c3nc(C4CC4)no3)cccn12)c1cccc(Cl)c1	28µM
O=C(NCc1ccnc2[nH]ccc12)c1cccc(Br)c1	32µM
CC(C)C[C@@H]1N[C@H](C(=O)N2CCN(C)CC2)Cc2c[nH]c3cccc1c23	31.6µM
CCOc1ccc(C(=O)C(C)OC(=O)c2ccc(C(N)=O)cc2)cc1 (centres undefined)	i
COc1ccccc1N1CCN(C(=O)C(CC(C)C)NC(=O)C2CCCCC2)CC1 (centres undefined)	i
Cc1cccc(OCC(=O)Nc2cc(-c3nn(C)c(=O)c4ccccc34)ccc2N2CCCCC2)c1	i
COc1cccc(Nc2ccc3c(n2)C(C)(C(=O)NCC2CC2)CN(C)C3)c1 (centres undefined)	35.5µM
Cn1c(=O)[nH]c(=O)c2c1nc(NCCCO)n2Cc1ccccc1	i
C#CCNC(=O)C[C@@H]1c2nc(NC(=O)C(C)(C)C)sc2C[C@@H]2[C@](C)(CO)[C@H](O)CC[C@]21C	i
COc1ccccc1CCC(=O)NC(C)C(=O)N1CCN(c2ccccn2)CC1 (centres undefined)	25µM
CN(C(=O)c1ccc(NC(=O)C2CCCCC2)cc1)c1ccccc1	i
O=C(N[C@@H]1CN(C(=O)Nc2ccc(F)cc2)CCC[C@H]1O)c1ccc(OCCN2CCCC2)cc1	28µM
O=C(c1ccccc1)N1CCC2(Cc3ccccc3NC2=O)C1 (centres undefined)	i
SMILES	KDM5B inh
O=Cc1ccc(-c2ccccc2Br)o1	i
Cc1sc(NC(=O)C(C)C)c(C#N)c1C	i
COc1ccc(-c2cc(N3CCC(NC(=O)c4ccccc4Cl)CC3)n[nH]2)cc1	i
O=C(NCc1ccc(S(=O)(=O)N2CCOCC2)cc1)c1cc(-c2ccncc2)nc2ccccc12	i
CC(=O)Nc1c(-c2cc(=O)oc3c(C)c(C)ccc23)oc2ccccc12	i
COCCOc1ccc(C(=O)N[C@@H]2CN(C(=O)Nc3ccccc3C(=O)OC)CCC[C@H]2O)cc1	i
CCOC(=O)c1oc2cc(OC(=O)c3ccco3)ccc2c(=O)c1-c1ccc(OC)cc1	i
N#Cc1ccccc1CN1CCCC1	i
CCOCCSc1nnc(-c2nn(Cc3ccccc3)c(=O)c3ccccc23)o1	i
COc1ccc(-c2ccc3ncn(-c4ccc(F)cc4F)c(=O)c3n2)cc1OC	40µM
CC(=O)N1CCN(C(C(=O)O)c2c[nH]c3ccc(NC(=O)c4ccccc4)cc23)CC1 (centres undefined)	i
Cc1ccc(/C=C/c2onc(C)c2S(=O)(=O)N2CCC(C(=O)N3CCC(C)CC3)CC2)cc1	i
Cc1ccccc1-c1ccc2c(n1)CN(Cc1ccccc1)C(=O)CO2	i
COc1ccc(OC)c2[nH]c(C(=O)NCC(=O)NCC(=O)O)cc12	i
O=C(c1n[nH]c2c1CCCCCC2)N1CCC(Cc2nncn2CC2CC2)CC1	i
O=C1CC(c2noc(-c3nccc4ccccc34)n2)CN1C1CCCCC1 (centres undefined)	22.4µM
Cc1nc2ccccc2c(C)c1CC(=O)NCCc1ccccc1F	i
S=C(NCc1ccc(Cl)cc1)Nc1ccc(Nc2ccccc2)cc1	i
NC(=S)NCc1ccco1	i
Oc1ccc(-c2nc(C3CC3)nc3c2CN(Cc2ccc(OC(F)(F)F)cc2)CC3)cc1	i
Cc1[nH]c2ccccc2c1C1c2ccccc2C(=O)N1CC(=O)N1CCN(C=O)CC1 (centres undefined)	i
Cc1ccc(C(=O)N/C(=C/c2ccccc2)C(=O)NC(CC(C)C)C(=O)O)cc1 (centres undefined)	i
COc1ccc(CCc2nc3nccc(-c4ccncc4)n3n2)cc1	i
Cc1ccccc1NC1C2CC3CC(C2)CC1C3 (centres undefined)	i
CCCn1nc(C)cc1CN(C)c1ccc(NC(=O)c2ccccc2C)cc1C(=O)O	i
O=c1c2nc(Nc3cccnc3)ccc2ncn1Cc1ccccc1	i
